Source: PubChem BioAssay (National Center for Advancing Translational Sciences (NCATS))
SMN2 splice enh: enhancers of SMN2 splice variant expression. Potency, µM (top dose mostly 46.1 µM), hits mostly activators. HEK293 SMN2-luciferase splicing reporter, luminescence, 30-36 h. 210,000 tested, 2.8% active; also: nearly all actives have a fitted effect of over 55% in size
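HEK293 cells carry an SMN2 minigene-luciferase reporter in which exon 7 inclusion puts luciferase in frame. Cells were seeded at 2000 cells/well, attached for 10-12 hours, then exposed to compounds for 30-36 hours at 37C before ONE-Glo luminescence.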
ELG1 genotox: induces genotoxicity in HEK293T cells with luciferase-tagged ELG1; HEK293T ELG1-luciferase reporter, luminescence, 16 h; Potency, µM (titrated, usually from 46 µM), hits mostly activators; 330,000 tested, 1.3% active; AID 504466; also: nearly all actives have a fitted effect of over 60% in size
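DMSO vehicle served as control against compound-treated ELG1-luciferase HEK293T cells; exposure lasted 16 hr at 37 °C and 5% CO2, followed by ONE-Glo luminescence detection after 30 min.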
KinaseGlo FLuc: Kinase-Glo luciferase inhibition (counter-screen); AID 1379; 200,000 tested, 0.28% active; Potency, µM (top dose mostly 38.3 µM), usual class: inhibitors; Kinase-Glo luciferase, ATP luminescence, 8 min; also: nearly all actives have a fitted effect of over 60% in size
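Inhibition of Kinase-Glo luciferase light generation was assessed at 10 uM ATP in pH 7.2 imidazole buffer, with luminescence measured after eight minutes at ambient temperature.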
Rab9 prom act: activates the Rab9 promoter. Huh7 Rab9 promoter-luciferase reporter, luminescence, 24 h. Potency, µM (top dose mostly 9.22 µM), actives largely listed as activators. 320,000 tested, 2.8% active. AID 485297; also: nearly all actives have a fitted effect of over 60% in size
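Steps: seed 1500 Huh7 Rab9-luc cells per well, rest 2 h at 37 °C; add compound in DMSO; incubate 24 h; add luciferase reagent, 10 min ambient; read luminescence.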
FLuc counter: inhibits or activates purified firefly luciferase, miR-21 counter-screen | P08659 | purified FLuc, Km substrates, luminescence inhibition | Potency, µM (doses to about 57.5 µM), usual class: inhibitors | 360,000 tested, 6.9% active | AID 588342; also: nearly all actives have a fitted effect of over 55% in size
Target sequence (P08659 whole entry, looked up): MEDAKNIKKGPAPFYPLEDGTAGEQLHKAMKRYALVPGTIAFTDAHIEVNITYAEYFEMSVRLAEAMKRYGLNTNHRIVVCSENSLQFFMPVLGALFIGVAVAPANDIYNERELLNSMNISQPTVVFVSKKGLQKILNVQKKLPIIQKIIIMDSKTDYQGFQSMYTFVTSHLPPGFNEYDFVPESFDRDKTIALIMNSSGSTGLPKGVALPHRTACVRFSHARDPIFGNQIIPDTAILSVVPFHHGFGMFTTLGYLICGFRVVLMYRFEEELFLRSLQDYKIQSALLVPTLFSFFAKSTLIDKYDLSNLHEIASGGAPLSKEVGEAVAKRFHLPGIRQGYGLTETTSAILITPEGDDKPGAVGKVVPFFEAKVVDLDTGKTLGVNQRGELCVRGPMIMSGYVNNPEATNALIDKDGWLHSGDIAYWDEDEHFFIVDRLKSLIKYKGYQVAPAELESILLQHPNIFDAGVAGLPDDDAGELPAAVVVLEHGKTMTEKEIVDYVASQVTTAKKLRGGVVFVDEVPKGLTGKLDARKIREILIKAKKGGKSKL
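Biochemical qHTS of compounds, final roughly 60 µM downward over six points, against 10 nM purified firefly luciferase using Km concentrations of substrates (10 uM D-luciferin, 10 uM ATP) in Tris acetate pH 7.5 buffer; luminescence output.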
NPC1 prom act: NPC1 promoter activation. Huh7 NPC1 promoter luciferase reporter, 24 h. AID 485313. 320,000 tested, 2.4% active. Potency, µM (series often up to 9.22 µM), usual class: activators; also: nearly all actives have a fitted effect of over 60% in size
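Huh7 reporter cells (NPC1 promoter driving luciferase) are dosed with compound for 24 h at 37 °C, 5% CO2; luciferase detection reagent is then added and luminescence measured after 10 min at ambient temperature.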
Hits are given with their value; i = inactive; ? = inconclusive; nt = not tested or not shown; ! = a repeat was not active; [ ] = dose if it differs, or a comment. A selection: hits, their analogues and other compounds. The true share with any hit is near 7.5%. Calls follow the shape of the dose curve; as a rule, active = well fitted curve in the direction sought with a large enough effect; inconclusive = small, poorly fitted or top-dose-only effect, or another doubt; inactive = no such curve, though single readings can be large; an effect the other way counts as inactive or inconclusive.

SMILES | SMN2 splice enh | ELG1 genotox | KinaseGlo FLuc | Rab9 prom act | FLuc counter | NPC1 prom act
O=C(c1cc(-c2ccc(O)cc2)on1)N1CCN(c2ccccc2)CC1 | i | i | nt | i | ? | i
CN(C(=O)COC(=O)CCC(=O)c1ccc(F)cc1)C1CCCCC1 | nt | i | nt | nt | nt | nt
Cc1c(C(=O)NCc2ccco2)oc2ccc(Br)cc12 | nt | i | nt | i | ? | i
Cc1ccc(C(=O)Nc2ccccc2C(=O)NC(CC(=O)O)C(=O)O)cc1 (stereo not drawn) | i | i | i | i | 15.1µM | i
O=C(Nc1scc(-c2ccccc2)c1C(=O)O)c1ccccc1F | nt | i | nt | i | 26.9µM | i
Cc1ccc(-c2nnn3c2nc(NCC(C)c2ccccc2)c2ccccc23)cc1 (stereo not drawn) | i | nt | nt | nt | ? | nt
CCOc1ccc(CCNC(=O)c2ccc3c(=O)[nH]c4c(C(=O)NC(C)C)sc(=S)n4c3c2)cc1 | nt | i | nt | i | 16.9µM | i
CC(C)CC1(C(=O)O)C=CCN1C(=O)c1ccccc1 (stereo not drawn) | i | nt | i | nt | nt | nt
CCOc1ccc2nc(NC(=O)CN3CCN(CC)CC3)sc2c1 | nt | i | nt | i | i | i
CN(C)c1ccc(/C=C(\Cl)c2nc3ccccc3s2)cc1 | i | ? | 12.6µM | 1µM | 1.2µM | 2.51µM
O=C(Cc1ccccc1)NC1CC(=O)N(c2ccc3c(c2)OCCO3)C1 (stereo not drawn) | nt | nt | nt | nt | i | nt
Cc1ccc2ncc3c(-c4ccc(F)cc4)nn(CC(=O)Nc4ccccc4C)c3c2c1 | nt | nt | nt | nt | i | nt
Cc1cc(C)n(-c2nc3c(c(=O)[nH]c(=O)n3C)n2Cc2ccccc2)n1 | i | i | i | i | i | i
Cn1c(=O)c2c(nc(C(=N)SCC(=O)O)n2C)n(C)c1=O | i[9.22 µM] | nt | i[7.66 µM] | nt | nt | nt
COC(=O)c1ccc(CSc2nc3sc(C(=O)O)c(C)c3c(=O)[nH]2)cc1 | i | i | i | i | ? | i
COCCN1Cc2cccc(C(=O)Nc3ccc(S(=O)(=O)N4CCOCC4)cc3)c2C1=O | i | i | i | i | i | i
COc1ccc(-c2nsc3c(N4CCCCC4)ncnc23)cc1 | i | ? | i | ? | 0.085µM | ?
CCCCSCCCNC(=O)c1cn(C)c2ccc(S(=O)(=O)N3CCCCC3)cc2c1=O | i | nt | nt | nt | i | nt
C#CCn1cc(/C=N/NC(=O)c2cc3ccccc3o2)c2ccccc21 | i | i | i | i | 12µM | i
COc1ccc2c(c1)c1c(c(=O)n(-c3cccc(C)c3)c(=O)n1CC(=O)Nc1c(C)cc(C)cc1C)n2C | nt | nt | nt | nt | i | nt
Cc1noc(NS(=O)(=O)c2ccc(NC(=O)c3ccc(OC(C)C)cc3)cc2)c1C | nt | i | i | i | 13.5µM | i
COc1ccc(/C=N/NC(=O)c2cc(-c3ccccc3)nc3ccccc23)c(OC)c1 | nt | i | nt | i | 16.9µM | i
CC(=O)c1ccc(NC(=O)c2cnsn2)cc1 | nt | ? | i | 1µM | 12µM | 2µM
O=c1c2sc3ccccc3c2n(Cc2ccccc2F)c(=O)n1Cc1ccccc1 | i | nt | nt | nt | i | nt
Cc1c(C(=O)OCc2ccc(F)cc2)sc2nc3n(c(=O)c12)CCC3 | nt | i | nt | i | 15µM | i
SMILES | SMN2 splice enh | ELG1 genotox | KinaseGlo FLuc | Rab9 prom act | FLuc counter | NPC1 prom act
COc1cc2c(cc1OC)C(COc1ccc3c(C)cc(=O)oc3c1)N(C(=O)c1cc(Cl)ccc1OC)CC2 (stereo not drawn) | i | nt | nt | nt | i | nt
Cc1ccccc1C(=O)Nc1nnc(S(=O)(=O)N2CCCCCC2)s1 | nt | i | nt | i | 13.5µM! | i
CSc1cccc(NC(=O)c2cnccn2)c1 | i | i | i | i | ? | i
O=C1NC(c2ccccc2Cl)=N/C1=C/c1ccco1 | nt | ? | nt | ? | 0.3µM | i
CCOC(=O)c1c(NC(=O)c2ccccc2C(=O)O)sc2c1CCCC2 | nt | i | nt | i | i | i
CC(=O)Nc1ccc(-c2csc(-c3cccnc3)n2)cc1 | nt | 6.5µM | nt | ? | 7.6µM | 2.8µM
CCOC(=O)c1ccc(NC(=O)c2nn(CC)cc2Br)cc1 | ? | ? | i | ? | 11µM | ?
O=C(Cn1cnc2ccccc2c1=O)OCC(=O)c1ccc2c(c1)OCCO2 | i | i | i | i | 21.3µM | i
COc1ccc(CNC(=O)c2cccc(N3CCCS3(=O)=O)c2)cc1OC | i | nt | nt | nt | i | nt
Cc1cc(/C=c2\sc3nc4ccccc4n3c2=O)c(C)n1-c1ccc(C(=O)O)cc1 | i | i | i | i | 15µM | ?
CCc1ccc2oc(C(=O)N(Cc3ccc(N(C)C)cc3)Cc3ccco3)c(C)c2c1 | i | nt | nt | nt | i | nt
